Reference: PubChem BioAssay
Several values for one entry are separate records, joined by “and”; a condition that tells them apart may be missing. Equal entries are not always repeated. Activity calls are given as the source filed them.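 The calls were made as follows, unless noted: active = compounds whose cell count with miR-34 switched on is under 0.7 times the count with it off; inactive = the rest.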

How the values were obtained:
[1] = test system: Aerobactin synthetase IucA (Klebsiella pneumoniae); test: inhibition of K. pneumoniae IucA enzyme – biochemical, Tocris library, absorbance (AID 1345561; call rule not given here;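 also: 100% = enzyme without compound and 0% = no enzyme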); settings: purified IucA enzyme assay, absorbance (OD) read-out; stronger effect = lower value;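 tested at 8 µM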
[2] = viability loss with induced miR-34 in A549 – imaging, A549 dox-inducible miR-34, nuclei and caspase counts, primary screen (AID 1347080); settings: A549 miR-34 inducible, Hoechst nuclei count, 48 h
[3] = galactose survival enhancers in mitochondrial complex I cybrids – cell-based, galactose medium, ATP luminescence, primary screen (AID 1645843;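 active = z-score of at least 1.8 in each of two replicates, scored against plate mean and spread of sample wells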;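 also: positive z means more ATP and so rescue of galactose-driven cybrid death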); settings: complex I mutant cybrid cells, 72 h, stronger effect = higher value
[4] = stronger effect = lower value, cell number ratio, induced over uninduced
[5] = measured here: relative caspase fold change +Dox/-Dox
[6] = measured here: total cells with miR-34 induction, stronger effect = lower value
[7] = measured here: total cells without miR-34 induction

Row | SMILES | remaining activity [1] | fold change [2, 4] | fold change [2, 5] | cell count [2, 6] | cell count [2, 7] | z-score [3]
1 | Nc1nc(-c2ccc(Cl)c(Cl)c2)c(-c2ccncc2)s1 | 110% (inactive) | 0.959 (inactive) | 1.23 | 8510 | 8870 | 1.59 (inactive)
2 | NC(Cn1ccc(=O)n(Cc2ccccc2C(=O)O)c1=O)C(=O)O (stereo unspecified) | 98.2% (inactive) | 0.925 (inactive) | 1.4 | 8950 | 9680 | 0.13 (inactive)
3 | CCc1cc(C2NNC(C)C2c2ccc3c(c2)OCCO3)c(O)cc1O (stereo unspecified) | 92.2% (inactive) | 1.01 (inactive) | 1.27 | 4520 | 4490 | 0.625 (inactive)
4 | O=C(N/N=C/c1ccccc1O)c1ccccc1O | 106% (inactive) | 0.984 (inactive) | 1.5 | 4010 | 4070 | -0.59 (inactive)
5 | CCc1ccccc1OC[C@@H](O)CN[C@H]1CCCc2ccccc21 | 106% (inactive) | 0.986 (inactive) | 0.799 | 4870 | 4940 | -0.74 (inactive)
6 | CC(=O)N(O)[C@@H]1c2cc(C#N)ccc2OC(C)(C)[C@H]1O | 89.1% (inactive) | 0.882 (inactive) | 2.17 | 8800 | 9980 | 0.655 (inactive)
7 | Cn1ccc2cc(NC(=O)Nc3cccnc3)ccc21 | 111% (inactive) | 0.984 (inactive) | 0.852 | 8400 | 8540 | 0.405 (inactive)
8 | CNC(=O)[C@@H](Cc1ccccc1)N(C)C(=O)[C@@H](Cc1ccc2ccccc2c1)N(C)C(=O)/C=C/CC(C)(C)N | 99.8% (inactive) | 1 (inactive) | 0.957 | 9200 | 9170 | -0.39 (inactive)
9 | O=C(O)COc1ccc(OCCNC[C@@H](O)COc2ccccc2)cc1 | 89.3% (inactive) | 0.984 (inactive) | 1.02 | 8850 | 8990 | 0.955 (inactive)
10 | O=C(Nc1ccc([N+](=O)[O-])cc1O)Nc1ccccc1Br | 105% (inactive) | 1.13 (inactive) and 1.09 (inactive) | 1.05 and 1.85 | 5450 and 2460 | 4830 and 2250 | -0.58 (inactive)
11 | NC(=O)CCCCn1ccc(NC(N)=NCC(F)(F)F)n1 | 98.2% (inactive) | 0.945 (inactive) | 0.965 | 8750 | 9250 | 1.19 (inactive)
12 | CC1(C)CCC(C)(C)c2cc(C3(c4ccc(C(=O)O)cc4)OCCO3)ccc21 | 106% (inactive) | 0.895 (inactive) | 2.19 | 8580 | 9580 | 0.95 (inactive)
13 | CN(N=O)C(=O)N[C@H]1C(O)O[C@H](CO)[C@@H](O)[C@@H]1O (stereo partly specified) | 111% (inactive) | 0.958 (inactive) | 0.621 | 8770 | 9160 | -0.2 (inactive)
14 | Cc1ccccc1N=Nc1ccc(NC(=O)c2ccnn2C)c(C)c1 | 109% (inactive) | 0.919 (inactive) | 0.67 | 5460 | 5950 | -0.675 (inactive)
15 | c1ccc(CN2CCC3(CCc4ccccc43)CC2)cc1 | 97.3% (inactive) | 0.952 (inactive) | 0.584 | 8830 | 9280 | 0.76 (inactive)
16 | COc1cc(C[C@H]2C(=O)OC[C@@H]2Cc2ccc(OC)c(OC)c2)ccc1O | 104% (inactive) | 0.937 (inactive) | 0.733 | 4240 | 4530 | -0.76 (inactive)
17 | NC(N)=Nc1ccc(Cl)cc1 | 81.8% (inactive) | 0.948 (inactive) | 0.891 | 8620 | 9100 | -0.49 (inactive)
18 | COc1ccccc1C1(O)CCN(CCCn2c3ccccc3c3ccccc32)CC1 | 91.1% (inactive) | 0.694 (active) | 1.55 | 323 | 466 | -0.705 (inactive)
19 | COc1ccc(NC(=O)c2ccc(-c3ccc(-c4noc(C)n4)cc3C)cc2)cc1OCCN(C)C | 128% (inactive) | 1.2 (inactive) | 1.18 | 1160 | 962 | -0.765 (inactive)
20 | CCOC(=O)c1ncc2[nH]c3cccc(OC(C)C)c3c2c1C | 96.4% (inactive) | 0.924 (inactive) | 0.813 | 5120 | 5540 | -0.64 (inactive)
21 | O=C(O)/C=C1\CCCc2ccccc2C1O (stereo unspecified) | 103% (inactive) | 0.917 (inactive) | 0.874 | 8860 | 9660 | -0.145 (inactive)
22 | CC(C)N1Cc2cc(S(C)(=O)=O)ccc2N(CCN2CC=C(c3c[nH]c4cc(F)ccc34)CC2)S1(=O)=O | 110% (inactive) | 0.929 (inactive) | 1.15 | 6990 | 7530 | 0.12 (inactive)
23 | COc1cc(N)c(Cl)cc1C(=O)OCCCN1CCCCC1 | 102% (inactive) | 0.975 (inactive) | 0.823 | 9460 | 9700 | 0.255 (inactive)

Row | SMILES | remaining activity [1] | fold change [2, 4] | fold change [2, 5] | cell count [2, 6] | cell count [2, 7] | z-score [3]
24 | OC[C@H]1O[C@@H](n2cnc3c(NC4CCCC4)ncnc32)[C@H](O)[C@@H]1O | 123% (inactive) | 0.882 (inactive) | 0.89 | 9040 | 10200 | 0.51 (inactive)
25 | N=C(N)c1ccc(N2CCN(C3CCN(CC(=O)O)CC3)CC2)cc1 | 115% (inactive) | 1 (inactive) | 0.72 | 9390 | 9350 | -0.165 (inactive)
26 | c1ccc(N2CCN(Cc3nc4ccccc4[nH]3)CC2)nc1 | 78.8% (inactive) | 0.909 (inactive) | 2.02 | 8260 | 9090 | 0.04 (inactive)
27 | C[C@@H]1CC2C3CCC4=CC(=O)C=CC4(C)C3(F)[C@@H](O)CC2(C)C1(O)C(=O)CO (stereo partly specified) | 110% (inactive) | 0.804 (inactive) | 0.753 | 7230 | 8990 | 0.725 (inactive)
28 | NC(=O)N1c2ccccc2CC(O)c2ccccc21 (stereo unspecified) | 111% (inactive) | 0.942 (inactive) | 0.846 | 8870 | 9420 | -0.055 (inactive)
29 | Clc1ccc(CCCOCCCN2CCCCC2)cc1 | 105% (inactive) | 0.895 (inactive) | 1.39 | 7600 | 8480 | -0.64 (inactive)
30 | Nc1c(S(=O)(=O)O)cc(Nc2cccc3ccccc23)c2c1C(=O)c1ccccc1C2=O | 109% (inactive) | 0.981 (inactive) | 1.43 | 9410 | 9590 | 3.16 (active)
31 | CN(CCc1ccc(Cl)c(Cl)c1)CC(O)COc1ccc(NS(C)(=O)=O)cc1 (stereo unspecified) | 107% (inactive) | 0.951 (inactive) and 0.956 (inactive) | 1.56 and 0.961 | 4180 and 6530 | 4390 and 6830 | 0.67 (inactive)
32 | CC(=O)N1CCN(C)CC1 | 118% (inactive) | 0.971 (inactive) | 0.837 | 8470 | 8720 | 0.29 (inactive)
33 | COc1cc(COc2cc(N)c(Cl)cc2C(=O)CCC2CCN(CCNS(C)(=O)=O)CC2)cc(OC)c1 | 100% (inactive) | 0.842 (inactive) | 1.5 | 3930 | 4660 | -0.81 (inactive)
34 | CC(C)(C)n1nc(-c2cccc3ccccc23)c2c(N)ncnc21 | 117% (inactive) | 0.947 (inactive) | 1.81 | 3180 | 3350 | -0.105 (inactive)
35 | COc1cc2c(cc1OC)-c1cc3nc4ccccc4nc3n1C(C)(C)C2 | 119% (inactive) | 1.11 (inactive) | 0.782 | 4000 | 3590 | -0.79 (inactive)
36 | NC(C(=O)O)c1ccc(C(=O)O)c(O)c1 (stereo unspecified) | 93.9% (inactive) | 0.966 (inactive) | 1.12 | 9030 | 9350 | -0.31 (inactive)
37 | CC[C@@H](C)[C@H]1O[C@]2(CC[C@@H]1C)C[C@@H]1C[C@@H](C/C=C(\C)[C@@H](O[C@H]3C[C@H](OC)[C@@H](O[C@H]4C[C@H](OC)[C@@H](O)[C@H](C)O4)[C@H](C)O3)[C@@H](C)/C=C/C=C3\CO[C@@H]4[C@H](O)C(C)=CC(C(=O)O1)[C@]34O)O2 (stereo partly specified) (tested in a mixture with another compound) | 124% (inactive) | 0.987 (inactive) | 1.53 | 507 | 514 | -1.04 (inactive)
38 | COc1ccc2cccc(N3CCN(CCNC(=O)c4ccc(F)cc4)CC3)c2c1 | 104% (inactive) | 0.924 (inactive) | 0.854 | 7720 | 8360 | -0.77 (inactive)
39 | O=C(NCCN1CCCCC1)c1ccc(I)cc1 | 103% (inactive) | 0.954 (inactive) | 0.747 | 9320 | 9760 | 0.155 (inactive)
40 | CCCCCCN(CCCCCC)C(=O)Cc1c(-c2ccc(Cl)cc2)[nH]c2ccc(Cl)cc12 | 102% (inactive) | 0.89 (inactive) | 0.984 | 5700 | 6410 | -1.19 (inactive)
41 | CCN(CC)CC1CCN(c2ncc3ncnc(Nc4ccc(F)c(Cl)c4)c3n2)CC1 | 124% (inactive) | 0.891 (inactive) | 1.55 | 1440 | 1620 | -0.675 (inactive)
42 | N[C@@H](CC(=O)Nc1ccc(Oc2cc(F)c(F)cc2Br)cc1)C(=O)O | 98.2% (inactive) | 0.952 (inactive) | 1.1 | 7870 | 8270 | 0.265 (inactive)
43 | Cc1ccc(NC(=O)C(C)C)cc1C1CCN(Cc2ccc(Oc3ccc(F)c(F)c3)cc2)CC1 | 107% (inactive) | 1.03 (inactive) | 0.737 | 1330 | 1290 | -0.705 (inactive)
44 | Nc1nnc(Sc2ncc([N+](=O)[O-])s2)s1 | 119% (inactive) | 0.911 (inactive) | 4.18 | 3000 | 3290 | -1.04 (inactive)
45 | CCCCC(=O)NCCc1c(Cc2ccccc2)[nH]c2ccccc12 | 108% (inactive) | 0.933 (inactive) | 0.702 | 6310 | 6770 | 0.26 (inactive)
46 | O=C(/C=C/c1ccccc1)NC(NC(=S)Nc1cccc2cccnc12)C(Cl)(Cl)Cl (stereo unspecified) | 124% (inactive) | 1.01 (inactive) | 1.71 | 4630 | 4560 | -0.47 (inactive)
